# Values quoted from earlier work, collected in PubChem BioAssay AID977610.
# Out of some 3,600 compounds screened, about 3,600 (100%) were called active. Cut-off not given; nearly all actives show Ki up to about 18000 µM. The set was probably picked from earlier hits. The list shows a part of the results. Where a SMILES comes first, the peptide text is derived from it. Non-standard residues stand in square brackets, D forms with d. Square brackets hold non-standard residues; d marks the D form. Residues, ends and D or L forms follow the SMILES beside them. Peptide text beside a SMILES is read from it. [ ]: non-standard residue; d: D form. Orn(CH(NH2)2) = NC(N)NCCC[C@H](N)C(=O)O; Ahx = NCCCCCC(=O)O
# Experiment: PubChem AID 977610
# Conditions: PDB protein-ligand complexes, literature Ki
compound,measurement,setting,value
Cc1cc(C)c(/C=N/NC(=O)[C@@H](N)Cc2c[nH]c3ccccc23)c(C)c1,Ki,"protein: Endothiapepsin, PDB entry 4kup",6 µM (active)
Cc1nn(C)c(C)c1Cc1nnc(-c2sc3ccccc3c2OC2CCNCC2)o1,Ki,"protein: Plasmodium vivax N-myristoyltransferase, PDB entry 2yne",0.0027 µM (active)
CC[C@H](C)[C@H](NC(=O)[C@@H]1CCCN1C(=O)[C@H](CC(=O)O)NC(=O)[C@H](CC(C)C)NC(=O)[C@H](C)NC(=O)[C@@H](N)Cc1c[nH]c2ccccc12)C(=O)N[C@@H](C)C(=O)NCC(=O)N[C@@H](CCCCN)C(=O)N[C@@H](Cc1c[nH]c2ccccc12)C(=O)N[C@@H](CO)C(=O)N[C@@H](CCCNC(N)N)C(=O)O (H-WALDPIAGKWS[Orn(CH(NH2)2)]-OH),Ki,"protein: Acyl-[acyl-carrier-protein]--UDP-N-acetylglucosamine O-acyltransferase, PDB entry 2aq9",0.05 µM (active)
CC[C@H](C)[C@H](NC(=O)[C@H](CO)NC(=O)[C@@H](NC(=O)[C@@H]1CCCN1C(=O)[C@H](Cc1c[nH]c2ccccc12)NC(=O)[C@H](CCCNC(N)N)NC(=O)[C@@H](N)CO)[C@@H](C)O)C(=O)N[C@@H](CC(C)C)C(=O)O (H-S[Orn(CH(NH2)2)]WPTSIL-OH),Ki,"protein: Tax1-binding protein 3, PDB entry 4e3b",0.9 µM (active)
H-SRWPTTRL-OH,Ki,"protein: CFTR Associated Ligand (CAL) PDZ domain, PDB entry 4k76",4.5 µM (active)
CC[C@H](C)[C@H](NC(=O)[C@H](CO)NC(=O)[C@@H](NC(=O)[C@@H]1CCCN1C(=O)[C@H](Cc1c[nH]c2ccccc12)NC(=O)[C@@H](N)CCCNC(N)N)[C@@H](C)O)C(=O)N[C@@H](CC(C)C)C(=O)O (H-[Orn(CH(NH2)2)]WPTSIL-OH),Ki,"protein: Golgi-associated PDZ and coiled-coil motif-containing protein, PDB entry 4e35",24 µM (active)
H-GGGGGGAVPGSWPW-OH,Ki,"protein: Chymotrypsinogen A, PDB entry 1oxg",2.7e-05 µM (active)
CSCC[C@H](NC(C)=O)C(=O)N[C@@H](Cc1c[nH]c2ccccc12)C(=O)N[C@@H](CC(=O)O)C(=O)N[C@@H](Cc1ccccc1)C(=O)N[C@@H](CC(=O)O)C(=O)N[C@@H](CC(=O)O)C(=O)NCCCCCC(=O)N[C@@H](CCSC)C(=O)N1CCC[C@H]1C(=O)N1CCC[C@H]1C(=O)N[C@@H](C)C(=O)N[C@@H](CC(=O)O)C(=O)N[C@@H](CCC(=O)O)C(=O)N[C@@H](CC(=O)O)C(=O)N[C@@H](Cc1ccc(O)cc1)C(=O)N[C@@H](CO)C(=O)N1CCC[C@H]1C(N)=O (Ac-MWDFDD[Ahx]MPPADEDYSP-NH2),Ki,"protein: interleukin-8(IL-8), PDB entry 1ilq",13 µM (active)
CC[C@H](C)[C@H](NC(=O)[C@H](CCCNC(N)N)NC(=O)CNC(=O)[C@@H](NC(=O)[C@@H](NC(=O)[C@@H](NC(=O)[C@@H](NC(=O)[C@H](CO)NC(=O)CN)C(C)C)C(C)C)[C@@H](C)CC)C(C)C)C(=O)N[C@H](C(=O)N[C@@H](CC(C)C)C(=O)N[C@@H](CO)C(=O)O)[C@@H](C)CC (H-GSVVIVG[Orn(CH(NH2)2)]IILS-OH),Ki,"protein: HCV NS3 protease, PDB entry 1dxp",0.027 µM (active)
CCC(CC)O[C@@H]1CC(C(=O)O)=C[C@H](n2cc(C(C)(C)O)nn2)[C@H]1NC(C)=O,Ki,"protein: Neuraminidase, PDB entry 4ks5",0.13 µM (active)
CCC(CC)O[C@@H]1CC(C(=O)O)=C[C@H](n2cc([C@H](O)CC)nn2)[C@H]1NC(C)=O,Ki,"protein: Neuraminidase, PDB entry 4ks4",0.072 µM (active)
CCC(CC)O[C@@H]1CC(C(=O)O)=C[C@H](n2cc(CCCO)nn2)[C@H]1NC(C)=O,Ki,"protein: Neuraminidase, PDB entry 4ks3",0.43 µM (active)
CCn1c(O)cc(=O)n(CC)c1=S,Ki,"protein: AmpC beta-lactamase, PDB entry 4kz8",1600 µM (active)
O=C(O)c1ccc(CCNS(=O)(=O)c2ccsc2C(=O)O)cc1,Ki,"protein: AmpC beta-lactamase from E. coli, PDB entry 4jxv",31 µM (active)
O=C(O)C(=O)CO,Ki,PDB entry 4mfe,5400 µM (active)
NCCCC[C@H](NC(=O)[C@H](CCCN=C(N)N)NC(=O)[C@H](CC(N)=O)NC(=O)[C@H](CCC(=O)O)NC(=O)[C@H](CS)NC(=O)CNC(=O)[C@H](CCCN=C(N)N)NC(=O)[C@H](CC(=O)O)NC(=O)[C@H](Cc1c[nH]c2ccccc12)NC(=O)[C@H](CS)NC(=O)[C@@H](N)CCC(N)=O)C(=O)N[C@@H](CS)C(=O)N[C@@H](CC(N)=O)C(N)=O (H-QCWDRGCENRKCN-NH2),Ki,"protein: urokinase-type plasminogen activator (uPA), PDB entry 4mnw",1.72 µM (active)
CC(C)C[C@H](N)C(=O)N[C@@H](CS)C(=O)N[C@@H](CO)C(=O)N[C@@H](CC(=O)O)C(=O)N[C@@H](CCCN=C(N)N)C(=O)NCC(=O)N[C@@H](CS)C(=O)N[C@@H](CCC(=O)O)C(=O)N[C@@H](CC(N)=O)C(=O)N[C@@H](CCCN=C(N)N)C(=O)N[C@@H](Cc1c[nH]c2ccccc12)C(=O)N[C@@H](CS)C(=O)N[C@@H](CCCCN)C(N)=O (H-LCSDRGCENRWCK-NH2),Ki,"protein: urokinase-type plasminogen activator (uPA), PDB entry 4mnx",17.7 µM (active)
C#C[C@@H]1N[C@@H](C)[C@@H](O)[C@H]1O,Ki,"protein: Alpha-L-fucosidase Fuc2970, PDB entry 4pct",0.07 µM (active)
NC(N)NCCCNC(=O)[C@@H]1CCCCN1C(=O)[C@@H](CC1CCCCC1)NCC(=O)O,Ki,"protein: bovine trypsin, PDB entry 1k1o",0.675 µM (active)
Nc1[nH]c(=S)nc2[nH]ncc12,Ki,"protein: PDE10A2, PDB entry 4lkq",450 µM (active)
NC(N)NCCC[C@H](N)[P+](O)(O)O,Ki,"protein: M1 family aminopeptidase, PDB entry 4k5m",193 µM (active)
NC(N)NCCCC[C@H](N)[P+](O)(O)O,Ki,"protein: M1 family aminopeptidase, PDB entry 4k5l",11 µM (active)
C[C@@H]1N[C@@H](C#Cc2ccccc2)[C@H](O)[C@@H]1O,Ki,"protein: Alpha-L-fucosidase Fuc2970, PDB entry 4pcs",0.014 µM (active)
C[C@H](NC(=O)[C@H](C)NC(=O)[C@H](Cc1cc(-c2ccc(-c3cccc(Cl)c3)cc2)no1)C[P+](O)(O)c1ccc(Br)cc1)C(N)=O,Ki,"protein: Macrophage metalloelastase (F171D mutation), PDB entry 4gr0",0.00028 µM (active)
C[C@H](NC(=O)[C@H](C)NC(=O)[C@H](Cc1cc(-c2ccccc2)no1)C[P+](O)(O)c1ccc(Br)cc1)C(N)=O,Ki,"protein: Macrophage metalloelastase (F171D mutation), PDB entry 4gr8",0.0147 µM (active)
N=Cc1nc(N2CCOCC2)nc(N(Cc2ccc(Cl)cc2)C2CCCCC2)n1,Ki,"protein: CATHEPSIN L1, PDB entry 4axm",0.013 µM (active)
C[C@H](NC(=O)[C@H](CO)N[C@H](O)CSCCNC(=O)CCNC(=O)[C@H](O)C(C)(C)CO[P+](O)(O)O[P+](O)(O)OCc1oc(-n2cnc3c(N)ncnc32)c(O)c1O[P+](O)(O)O)C(=O)N[C@@H](CO)C(=O)N[C@@H](CCC(=O)O)C(=O)O,Ki,"protein: N-terminal acetyltransferase A complex subunit nat1, PDB entry 4kvm",8.9 µM (active)
H-PKSFLV-OH,Ki,"protein: LSD1-CoREST complex, PDB entry 3zmu",49.6 µM (active)
H-PLSFLV-OH,Ki,"protein: LSD1-CoREST complex, PDB entry 3zmv",55 µM (active)
